Each structure is given as a SMILES string. Inconclusive results are not listed. Unmarked numbers belong to inactive results. Calls of active or inactive are those of the source. Calls follow the shape of the dose curve; as a rule, active = well fitted cell-killing curve with a large enough effect; inconclusive = small, poorly fitted or top-dose-only effect, or effect the other way; inactive = flat fitted curve, though single readings scatter.
% is scaled to controls: 0 for no effect and ±100 for the full control effect; potency is read from the fitted curve at half-maximal effect.

This test relates to SKOV3. The test can be described thus: Primary qHTS to identify gynecologic anti-cancer compounds using libraries of approved drugs and bioactive compounds (AID 1345084). Also: nearly all actives have a fitted effect of over 55% in size. The conditions noted are these: Gynecologic cancer cell panel viability, ATPlite luminescence, 48 h; series mostly up to 57.5 µM; activity change, negative = cytotoxicity: at the top concentration. Summed up: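 Cells, 1,000 per well, were allowed to settle for 16 h at 37 C before compound addition. Five concentrations were tested for 48 h, and viability was read by ATPlite luminescence after 15 min at room temperature.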
In general terms: In qHTS, concentration-response curves come from the screen itself.
Consider `CCN[C@H]1C[C@H](C)S(=O)(=O)c2sc(S(N)(=O)=O)cc21`, for which the “activity change, negative = cytotoxicity” value was 1.24%.
On the same count and under the same terms, to `CCn1cc(C(=O)O)c(=O)c2cc(F)c(N3CCNCC3)cc21` belongs -14.9%.
On the same count and under the same terms, to `COc1cc(NCc2ccc3nc(N)nc(N)c3c2C)cc(OC)c1OC` belongs -14.1%.
Still for that read-out and setting: as for `NC(=O)c1cccnc1`, the figure is 8.48%; as for `O=C(N[C@H](CO)[C@H](O)c1ccc([N+](=O)[O-])cc1)C(Cl)Cl`, -3.63% [at 116 µM].
As to `CC(C)C[C@H](NC(=O)[C@H](CCc1ccccc1)NC(=O)CN1CCOCC1)C(=O)N[C@@H](Cc1ccccc1)C(=O)N[C@@H](CC(C)C)C(=O)[C@@]1(C)CO1`, the Potency was 0.251 µM (active).
Take `Clc1ccccc1CN1CCc2sccc2C1`: the “activity change, negative = cytotoxicity” value was -1.24%.
Regarding `O[C@@H](CNC[C@H](O)[C@H]1CCc2cc(F)ccc2O1)[C@@H]1CCc2cc(F)ccc2O1`, the Potency was 22.4 µM (active).
Regarding `O=C(O)c1ccc(-n2nc(-c3ccccc3O)nc2-c2ccccc2O)cc1`, the “activity change, negative = cytotoxicity” value is 7.72%.
The same measure, in the same setting: to `CCC(=O)O[C@]1(C(=O)SCF)[C@H](C)C[C@H]2[C@@H]3C[C@H](F)C4=CC(=O)C=C[C@]4(C)[C@@]3(F)[C@@H](O)C[C@@]21C` belongs -3.31%; to `Cc1cc(NS(=O)(=O)c2ccc(N)cc2)no1`, 2.92%.
In the case of `NC(N)=NC(N)=NCCc1ccccc1`, the Potency was 14.1 µM (active).
Consider `Cc1noc(NS(=O)(=O)c2ccc(N)cc2)c1C`, for which the “activity change, negative = cytotoxicity” value is 28.1%.
With `Nc1nc(F)nc2c1ncn2[C@@H]1O[C@H](CO)[C@@H](O)[C@@H]1O`, the Potency entry was “inactive”.
Regarding `CCc1cc(C(N)=S)ccn1`, the “activity change, negative = cytotoxicity” value was 4.88%.
Regarding `CNCC[C@H](Oc1cccc2ccccc12)c1cccs1`, the Potency was 20 µM (active).

The values above are taken from PubChem BioAssay (NCATS).
